Results on 40 compounds are retold here after PubChem BioAssay (EPA / NIEHS).

What is called AC50 is the midpoint of the concentration-response curve, whichever way the signal moves.

The structures appear in SMILES notation. Active and inactive are the calls of the source. How the source made its calls: active means hit-call score of the fitted dose curve at least 0.9, where 1 is the maximum; inactive means score below 0.9.

Hepatocyte nuclear factor 3-beta (Homo sapiens), sequence (Q9Y261 whole entry, looked up): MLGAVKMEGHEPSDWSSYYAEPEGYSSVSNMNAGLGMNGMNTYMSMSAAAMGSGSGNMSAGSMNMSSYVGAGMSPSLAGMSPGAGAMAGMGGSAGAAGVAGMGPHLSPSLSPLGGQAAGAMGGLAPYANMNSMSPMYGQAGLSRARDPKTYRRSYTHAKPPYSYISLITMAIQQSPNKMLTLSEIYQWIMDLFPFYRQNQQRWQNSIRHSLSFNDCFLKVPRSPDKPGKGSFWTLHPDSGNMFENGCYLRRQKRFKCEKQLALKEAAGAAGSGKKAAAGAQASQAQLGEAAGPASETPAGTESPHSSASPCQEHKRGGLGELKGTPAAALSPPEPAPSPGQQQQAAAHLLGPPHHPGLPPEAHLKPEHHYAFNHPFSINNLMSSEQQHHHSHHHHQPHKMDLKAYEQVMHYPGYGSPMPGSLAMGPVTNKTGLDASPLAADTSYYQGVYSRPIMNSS

This experiment addresses Hepatocyte nuclear factor 3-beta (Homo sapiens) (UniProt Q9Y261). Kind of experiment: ATG_FoxA2_CIS: Attagene CIS-FACTORIAL HepG2 Assay for human Forkhead box A2 (FOXA2) (AID 2282942). Conditions: HepG2 cis-reporter transcription factor activity, 24 h; actives raise or lower the signal. The method, then: ATG_CIS is a cell-based, multiplexed-readout assay that uses HepG2, a human liver cell line, with measurements taken at 24 hours after chemical dosing in a 24-well plate.ATG_FoxA2_CIS is one of 52 assay component(s) measured or calculated from the ATG_CIS assay. It is designed to make measurements of mRNA induction, a form of inducible reporter, as detected with fluorescence intensity signals by Reverse transcription polymerase chain reaction (RT-PCR) and Capillary electrophoresis technology.Data from the assay component ATG_FoxA2_CIS was analyzed into 1 assay endpoint. This assay endpoint, ATG_FoxA2_CIS, was analyzed with bidirectional fitting relative to DMSO as the negative control and baseline of activity. Using a type of inducible reporter, measures of mRNA for gain or loss-of-signal activity can be used to understand the reporter gene at the transcription factor-level as they relate to the gene FOXA2. Furthermore, this assay endpoint can be referred to as a primary readout, because this assay has produced multiple assay endpoints where this one serves a reporter gene function. To generalize the intended target to other relatable targets, this assay endpoint is annotated to the dna binding intended target family, where the subfamily is forkhead box protein.
Human liver HepG2 cells are transiently transfected with multiple reporter transcription units (MRTUs) in 6-well plates using FuGene 6 reagent (Roche; 3 ml FuGene/1 mg DNA). The MRTU constructs are regulated by a cis-regulating element (promoter). […] A major difference between the CIS and TRANS system is that in CIS activities of endogenous TFs are measured, whereas the TRANS assay evaluates changes in activities of exogenous, chimeric NR-Gal4 proteins. […] At the end of 24 hour incubation, total RNA was isolated using TriZol reagent (Invitrogen). The isolated RNA is then reverse-transcribed using oligo(dT) primer and Mo-MLV reverse transcriptase (Invitrogen) with DNAse I (Ambion) treatment for 30 min. The one-tenth of the produced cDNA was amplified by PCR using Taq DNA polymerase (Invitrogen) and two reporter sequence-specific primers. The PCR products were fluorescently labeled by primer extension with 6-arboxyfluorescein (6-FAM) 5'-labeled reporter sequence-specific primer (2 min at 95 C, 20 s at 68 C and 10 min at 72 C) and these products were digested with 5U of HpaI (New England Biolabs) for 2h at 37 C. The fragments were purified using Qiaquick PCR columns (Qiagen), analyzed on an ABI 3130xL genetic analyzer (Applied Biosystems) with peak positions identified by using a set of X-rhodamine (ROX)-labeled MapMarker1000 molecular weight standards (BioVentures). The raw capillary electrophoresis data was processed using Attagraph software (Attagene).
As for `Nc1ccn([C@H]2CC[C@@H](CO)O2)c(=O)n1`, the result was inactive. Same read-out and setting: the result for `CCCCOCCOCCO` reads “inactive”. Still for that read-out and setting: the value for `CC(=N[Si](C)(C)C)O[Si](C)(C)C` was “inactive”; that for `[O-]/[N+](=N\O)c1ccccc1` was “inactive”; that for `C=C(C)C(=O)OCCN(C)C` was “inactive”. The same measure, in the same setting: the value for `NC(=O)NC(N)=O` was “inactive”; that for `CCCCN(CCCC)CCCCCCN(CCCC)CCCC` was “inactive”. With `CCCC1CCC(=O)CC1`, the compound was called inactive.

For the compound `O=C(C=Cc1ccccc1)OCCCc1ccccc1`, the compound was classed as inactive. On the same count and under the same terms, the result for `CC1=CCC(C(C)C)=CC1` reads “inactive”. For `C=CC(O)CCCCC` (stereo not given), the result was inactive. As to `OC[C@H]1O[C@@H](O[C@H]2[C@H](O)[C@@H](O)[C@H](O)O[C@@H]2CO)[C@H](O)[C@@H](O)[C@H]1O`, the compound was called inactive. On the same count and under the same terms, the value for `COC(=O)c1cccc(C(=O)OC)c1` was “inactive”; that for `CC(O)COCC(C)O` (stereo not given) was “inactive”; that for `CC(=O)c1ccc(O)cc1` was “inactive”. On the same count and under the same terms, the value for `CN(C)c1ccc(C=O)cc1` was “inactive”. Still for that read-out and setting: the result for `CC(=O)OC(C)(C)C` reads “inactive”; that for `CC/C(=C(\c1ccccc1)c1ccc(OCCN(C)C)cc1)c1ccccc1`, “inactive”; that for `CCCCCCCOC(C)=O`, “inactive”. In the case of `CCC=C(C)C=O`, the call was inactive. Same read-out and setting: the value for `NNC(=O)OCc1ccccc1` was “inactive”. As to `C=CC(=O)OCC(CO)(COC(=O)C=C)COC(=O)C=C`, the half-maximal activity concentration (AC50) was 123 µM (active). As for `O=c1cc[nH]cc1`, the compound was called inactive. On the same count and under the same terms, the value for `N=C1N=C(N)c2ccccc21` was “inactive”; that for `Cc1cccc(C)c1` was “inactive”. `CCOC(=O)CC1(C)OCC(C)O1` (stereo not given): the result was inactive.

For the compound `CCC(=O)OC/C=C(\C)CCC=C(C)C`, the compound was called inactive. Still for that read-out and setting: the value for `CC(C)=CCCC(C)=CC(=O)O` was “inactive”; that for `CC(C)(C)c1ccc(S)cc1` was “inactive”; that for `N#CCCNCCC#N` was “inactive”. With `COc1ccc2[nH]cc(CCNC(C)=O)c2c1`, the result was inactive. Still for that read-out and setting: the result for `CCCCOC(=O)C(C)OC(=O)CCC` (stereo not given) reads “inactive”; that for `CCCCCC#CC(=O)OC`, “inactive”. For `Cc1ccncc1`, the outcome was inactive. On to `CCCCCCCCCC(=O)OCC`, for which the result was inactive. Same read-out and setting: the value for `CCCCCCCCCCCCN1CCOCC1` was “inactive”; that for `COC(=O)C(C)Oc1ccc(Oc2ncc(C(F)(F)F)cc2Cl)cc1` (stereo not given) was “inactive”; that for `CCC(C)(C)C1CCC(OC)CC1` (stereo not given) was “inactive”.

For `CCCCOCCOC(=O)c1ccccc1C(=O)OCCOCCCC`, the outcome was inactive. Same read-out and setting: the value for `O=C1CCC(=O)N1` was “inactive”.
